Measurements taken from publication PMC4336329 (PLoS ONE, 2015).
The campaign covered roughly 310,000 compounds. About 2,200 (0.71%) showed an effect of 50% or more. The effect is printed as a negative number. The sample holds strong results, similar compounds and a random draw of the others, so the mix is not that of the screen.

What follows are molecules tested against human ether-à-go-go-related gene (hERG) potassium channel (human, UniProt Q12809) (assay: primary screen, population patch clamp on CHO cells stably expressing hERG; higher = less effect of the substance).
human ether-à-go-go-related gene (hERG) potassium channel, sequence (Q12809 whole entry, looked up): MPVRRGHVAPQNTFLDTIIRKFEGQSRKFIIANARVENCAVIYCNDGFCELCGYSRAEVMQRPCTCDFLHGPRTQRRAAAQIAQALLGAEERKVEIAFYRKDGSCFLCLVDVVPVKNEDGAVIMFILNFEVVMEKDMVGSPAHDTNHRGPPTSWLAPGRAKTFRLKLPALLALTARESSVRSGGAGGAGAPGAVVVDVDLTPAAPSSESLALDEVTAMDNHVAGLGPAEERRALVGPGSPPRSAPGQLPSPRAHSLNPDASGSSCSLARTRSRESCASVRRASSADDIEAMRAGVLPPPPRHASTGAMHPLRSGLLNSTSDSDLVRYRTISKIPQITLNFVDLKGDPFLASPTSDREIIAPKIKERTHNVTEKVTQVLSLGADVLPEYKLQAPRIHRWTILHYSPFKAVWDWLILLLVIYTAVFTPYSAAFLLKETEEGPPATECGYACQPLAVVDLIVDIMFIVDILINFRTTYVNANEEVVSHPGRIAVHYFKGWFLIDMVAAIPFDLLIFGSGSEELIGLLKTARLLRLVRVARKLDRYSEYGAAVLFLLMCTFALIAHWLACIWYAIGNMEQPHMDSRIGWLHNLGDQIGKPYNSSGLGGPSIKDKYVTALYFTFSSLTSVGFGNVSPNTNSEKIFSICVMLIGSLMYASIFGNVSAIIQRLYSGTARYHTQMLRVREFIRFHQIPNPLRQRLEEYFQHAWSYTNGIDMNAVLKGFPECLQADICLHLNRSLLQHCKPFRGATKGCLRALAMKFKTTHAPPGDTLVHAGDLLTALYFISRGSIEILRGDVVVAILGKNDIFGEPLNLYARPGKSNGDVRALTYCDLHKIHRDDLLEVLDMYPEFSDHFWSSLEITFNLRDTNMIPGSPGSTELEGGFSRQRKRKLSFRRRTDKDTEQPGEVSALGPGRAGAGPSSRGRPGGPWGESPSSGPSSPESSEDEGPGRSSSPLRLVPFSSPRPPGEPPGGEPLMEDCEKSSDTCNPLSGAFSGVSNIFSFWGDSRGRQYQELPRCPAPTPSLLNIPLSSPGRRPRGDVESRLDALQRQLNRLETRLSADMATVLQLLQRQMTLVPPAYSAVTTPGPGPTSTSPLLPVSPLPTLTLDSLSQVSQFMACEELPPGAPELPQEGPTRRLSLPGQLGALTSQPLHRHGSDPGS

Compound	hERG current change (%, negative = inhibition) at 1uM [%]
COC(=O)c1cc(Br)c(=O)n(CCc2ccc(F)cc2)c1	-3.04
O=C(NC1CCCCC1)c1ccccc1NC(=O)C1CC(=O)N(c2ccc(Cl)cc2)C1 (stereo not shown)	13.2
CN(C)CCCN(C(=O)c1ccco1)c1nc2c(F)cccc2s1.Cl	-62.9
OCCC1CN(Cc2cccn2-c2ccccn2)CCN1Cc1ccccc1 (stereo not shown)	-61.4
COc1ccc(CC2(CO)CCN(Cc3cccc4nccnc34)CC2)cc1	-53
CC(C)C[C@@H](C(=O)NC1CCN(Cc2ccccc2)CC1)N1C(=O)N2CCc3c([nH]c4ccccc34)[C@@]2(C)C1=O	-12.1
CCCCN(C(=O)c1ccc(Cl)cc1)C1CC2CCC(C1)N2C.Cl (stereo not shown)	-15.6
CCN1CCN(c2ccc(S(=O)(=O)N3CCCCC3)cc2NC(=O)c2ccccc2)CC1	-15.6
CCCCCOc1ccc(C(C)(O)C(CN2CCOCC2)c2ccccc2)cc1 (stereo not shown)	-3.26
COc1cc(C(CCN2CCCC2)c2c(OC)cc(OC)c3c(C)cc(=O)oc23)cc(OC)c1OC (stereo not shown)	-69
O=C(Nc1ccc(-c2csc(-c3ccccc3)n2)cc1)c1ccccc1Cl	16.9
Cc1cccc(-c2nnc(SCc3ccc(C#N)cc3)n2Cc2ccco2)c1	-44
COc1cc2c(cc1OC)CN(C(=O)COc1ccccc1[N+](=O)[O-])CC2	9.5
CCOC(=O)C1(CCOc2ccccc2)CCN(Cc2ccc(O)c(Cl)c2)CC1	-2.25
CCS(=O)(=O)c1ccc(O)c(NC(=O)COc2ccccc2)c1	12.6
COc1ccc(CNc2nc3ccccc3n2CCN2CCOCC2)cc1	-46.5
COc1ccc(N2CCN(CCCNC(=O)c3ccc(CS(=O)(=O)c4ccc(OC)cc4)o3)CC2)cc1	-43.1
CCOC(=O)N1CCN(Cc2cn[nH]c2-c2ccc(-c3ccccc3)cc2)CC1	7.03
O=C(CCC(=O)c1cccs1)OCc1nc2ccccc2s1	12.6
COCC(C)N1CCC(n2nccc2NC(=O)c2ccccc2Cl)CC1 (stereo not shown)	-1.49
CCc1ccc(CN(C)C(=O)C2CCC(=O)N(CC3CCCCC3)C2)cc1 (stereo not shown)	-12.3
COc1cccc(S(=O)(=O)Nc2noc3ccccc23)c1	14
Br.CCCCCCn1c2c(c(=N)c3c1CCC3)CCC2	-54

Compound	hERG current change (%, negative = inhibition) at 1uM [%]
Cc1ccc(Cl)cc1NS(=O)(=O)Cc1ccccc1	14.1
O=C(c1ccc(Cl)cc1)N1CCN(CCOc2ccccc2)CC1	-12.4
O=C(Nc1ccc(C(=O)O)cc1)/C(=C\c1ccc2c(c1)OCO2)NC(=O)c1ccco1	19.4
COc1ccccc1C(=O)Nc1ccnn1C1CCN(C2CCSCC2)CC1	-44.5
COC(=O)c1[nH]c2ccccc2c1NC(=O)C(C)N1CCOCC1 (stereo not shown)	9.91
COc1ccccc1N(CC(=O)NC1CCCC1)C(=O)CCC(=O)Nc1cc(C)on1	8.06
CCOc1ccc(CN2CCN(Cc3[nH]c4ccc(OC)cc4c3C)CC2CCO)cc1 (stereo not shown)	-76.9
COC(=O)c1sccc1-n1cccc1C(=O)C(=O)N1CCCC1	6.84
CCN(CC)S(=O)(=O)c1ccc(Cl)c(NC(=O)CSc2nnc(-c3cccs3)o2)c1	5.51
O=C(CN1CCN(Cc2ccccc2)CC1)Nc1ccc([N+](=O)[O-])cc1C(=O)Nc1ccccc1F	-56.8
O=C(CNC(=S)N(CCCN1CCOCC1)Cc1cccs1)NCCCN1CCOCC1	16.3
CC(C)[C@H](NC(=O)N1CC(=O)Nc2ccccc21)C(=O)Nc1nccs1	24.4
CC1CCCN(CC(O)COc2ccc(Cl)cc2)C1.Cl (stereo not shown)	-32.2
NS(=O)(=O)c1cccc2c1c([N+](=O)[O-])cc1nc([O-])c([O-])nc12.[Na+]	20.2
O=C(Nc1ccnn1C1CCN(Cc2ccc(OC(F)F)cc2)CC1)C1CCCC1	-81.5
COc1ccc(CCNCC(O)COc2c(C)cccc2C)cc1OC.O=C(O)C(=O)O (stereo not shown)	7.9
O=C(NNc1ccc(-c2csnn2)cc1)c1ccccc1C(F)(F)F	9.16
O=C(CCCC(=O)OCC(=O)c1ccc(F)cc1)Nc1cc(C(F)(F)F)ccc1Cl	12
CCOC(=O)c1[nH]c2ccc(OC)cc2c1NC(=O)OC	9.33
COc1ccccc1COCC(O)CNCC1(N2CCCCC2)CCCCC1.O=C(O)C(=O)O (stereo not shown)	0.206
N#Cc1ccc(-c2ccc(OCC(O)CN3CCOCC3)cc2)cc1 (stereo not shown)	7.69
CCCCN(C)C(=O)c1cc2c(s1)-c1ccccc1S(=O)(=O)C2	-6.69
O=[N+]([O-])c1ccc(OCC(O)CN(CCO)CCO)cc1 (stereo not shown)	-16.9

Compound	hERG current change (%, negative = inhibition) at 1uM [%]
Cc1ccc(OCCN2CCNCC2)c([N+](=O)[O-])c1.O=C(O)C(=O)O	17.4
OCCC1CN(Cc2nc(-c3ccccc3)cs2)CCN1Cc1ccc(F)cc1 (stereo not shown)	-47.1
O=C(NCCCn1ccnc1)c1ccc(N2CCCCC2)c([N+](=O)[O-])c1	-54.1
CCOc1ccc(-n2c(SCc3ccc(C#N)cc3)nnc2-c2cccnc2)cc1	-65.1
CCN(CC)CCn1nc2c3c(cccc3c1=O)-c1ccccc1-2	-50
COc1cc(S(=O)(=O)Nc2ncn[nH]2)ccc1Cl	13.5
CCOC(=O)C1CCN(CC(O)COCc2ccc3c(c2)OCO3)CC1.Cl (stereo not shown)	1.96
Cc1ccc(-n2c(N)c(C#N)c(-c3ccc(Cl)cc3)c(C#N)c2=O)cc1	10.8
N=c1c(C(=O)NCC2CCCO2)cc2c(=O)n3ccccc3nc2n1Cc1ccccc1Cl (stereo not shown)	-46.8
O=C(NCCCN1CCN(CCCNC(=O)c2cccc(Cl)c2)CC1)c1cccc(Cl)c1	-74.5
COc1ccc(CCNC(=O)c2cccc([N+](=O)[O-])c2)cc1OC	3.3
CCCOc1ccc(OCCCCNC(C)CC)cc1.O=C(O)C(=O)O (stereo not shown)	1.92
CN(C)/C=N/c1ncc(C(=O)c2ccc(Cl)cc2Cl)s1	-4.09
Cn1c(CN2CCCCC2)nc2cc(NS(=O)(=O)c3ccc(F)cc3)ccc21	-21.8
COc1ccc(CN2CCCC(C(=O)c3cccc(Cl)c3)C2)cc1 (stereo not shown)	-7.39
O=C(NN1C(=O)c2ccccc2NC1c1ccco1)c1ccc(Br)cc1 (stereo not shown)	-50.4
O=S(=O)(CC(CN1CCCCC1)N1CCCCC1)c1ccccc1 (stereo not shown)	6.73
O=C(Oc1ccc(C(=S)N2CCCCC2)cc1)c1ccccc1	7.88
COc1ccc2[nH]c(C(=O)NCCc3ccccc3)cc2c1	17.2
CCN(CC)c1ccc(C(=O)c2ccccc2C(=O)O)c(O)c1	11.7
CCc1cc2c(=O)n(Cc3ccco3)c(SCC(=O)N(C)C3CCS(=O)(=O)C3)nc2s1 (stereo not shown)	-85.4
CCOc1ccc(NS(=O)(=O)c2ccc(NS(=O)(=O)c3ccc(SC)cc3)cc2)cc1	9.23
COC(=O)CCC(=O)N(C)CC1CCCN(CCc2cccc(C(F)(F)F)c2)C1 (stereo not shown)	-39.9

Compound	hERG current change (%, negative = inhibition) at 1uM [%]
C/C(=N\NC(=O)CN1CCN(S(=O)(=O)c2ccc(C)cc2)CC1)c1ccc(O)cc1	9.16
CCCC(=O)Nc1c(-c2cccs2)c(=O)c2ccccc2n1C	5.25
Cc1cc(N2CCN(c3ccc([N+](=O)[O-])c4cccnc34)CC2)c2ccccc2n1	-13.9
CC(=O)Oc1ccc(/C(C)=N/N2CCN(Cc3ccc(C)cc3)CC2)cc1	-69.8
Cc1nc2ccccc2c(=O)n1Cc1ccc([N+](=O)[O-])cc1	-64.8
Cc1cccc(NC(=O)CN2CCOCC2)c1C	12.2
CN(C)C1=NC[C@H](Cc2ccccc2)N1CCC1CCCC1	-19.7
Cc1cccc(CN2CCN(Cc3ccc(-n4cccn4)cc3)CC2CCO)n1 (stereo not shown)	-1.6
CC(C)CNC1=CC(=O)CC(c2ccco2)C1 (stereo not shown)	14.5
CCN(CC)C(=O)c1ccc(NC(=O)c2ccc(-n3cncn3)c([N+](=O)[O-])c2)cc1	4.18
COc1ccc(CC(=O)OCC(=O)N2CCCc3ccccc32)cc1	7.67
CCOC(=O)C(=CNNc1c(C)csc1C(=O)OC)C(=O)OCC	16.7
Cn1c(SCC(=O)Nc2ccccc2)nnc1-c1ccc(NC(=O)CCc2ccccc2)cc1	6.68
CCCCN(C(=O)c1ccc(C)c(S(=O)(=O)N2CCOCC2)c1)c1c(N)n(CCCC)c(=O)[nH]c1=O	5.43
COc1ccccc1OCC(O)Cn1c(=N)n(Cc2ccccc2)c2ccccc21.Cl (stereo not shown)	-39.6
CCOc1ccccc1OCC(=O)O	12.1
CCCN1CCC(=O)N([C@H](CSc2ccc(OC)cc2)Cc2ccccc2)CC1	-36.3
COc1ccccc1N1CCN(CCCC(=O)c2ccc(F)cc2)CC1	-43.2
COc1ccc(COCC(O)CN2CCC(CN3C(=O)c4cccc5cccc(c45)C3=O)CC2)cc1OC.Cl (stereo not shown)	-20.2
CCCCN1C(Nc2ccccc2)=NC[C@@H]1Cc1ccccc1	-44.2
O=[N+]([O-])c1ccc(C(O)CN2CCN(Cc3ccccc3)CC2)cc1 (stereo not shown)	-73
COc1ccccc1C1CCN(Cc2ccc(C)cc2)CC1	-61.2
